# ± gives the standard deviation of the averaged measurements.
# Key:
# [1] = tested on: Escherichia coli Nissle 1917; assay: area under OmniLog respiration curve over 48 h (OmniLog units x h); higher = more growth / nutrient utilisation; extreme values may be limits of the assay; conditions: incubation: 48 h, 37 °C
# [2] = tested on: Escherichia coli Nissle 1917; assay: DuctApe activity index of respiration/growth curve (0 no growth to 9 maximum) (index 0-9); higher = more growth / nutrient utilisation, active = 3 or more; extreme values may be limits of the assay; conditions: incubation: 48 h, 37 °C
# [3] = nutrient role: C-Source, amino acid
# [4] = nutrient role: sole nitrogen source (pyruvate carbon)
# [5] = nutrient role: sole sulfur source (pyruvate carbon)
# [6] = nutrient role: C-Source, carbohydrate
# [7] = nutrient role: sole phosphorus source (pyruvate carbon)
# 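Throughout, for DuctApe activity index of respiration/growth curve (0 no growth to 9 maximum): biolog PM4 phosphorus and sulfur plates, tetrazolium violet dye reduction read in the OmniLog every 15 min, kinetic curves scored by DuctApe, each plate run in triplicate.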
compound,measurement,setting,value
O=C1CC[C@@H](C(=O)O)N1 [L-Pyroglutamic acid],area under OmniLog respiration curve,[1]; [3],6.07 ± 1.2
same,area under OmniLog respiration curve,[1]; [4],4.72
same,DuctApe activity index,[2]; [3],0 (inactive)
same,DuctApe activity index,[2]; [4],0 (inactive)
C[C@H](N)C(=O)O [L-Alanine],area under OmniLog respiration curve,[1]; [3],8160 ± 580
same,area under OmniLog respiration curve,[1]; [4],7330 ± 1200
same,DuctApe activity index,[2]; [3],8 (active)
same,DuctApe activity index,[2]; [4],8 (active)
C[C@@H](N)C(=O)O [D-Alanine],area under OmniLog respiration curve,[1]; [3],7620 ± 460
same,area under OmniLog respiration curve,[1]; [4],6690 ± 1200
same,DuctApe activity index,[2]; [3],8 (active)
same,DuctApe activity index,[2]; [4],7.33 (active)
CC[C@H](C)[C@H](N)C(=O)O [L-Isoleucine],area under OmniLog respiration curve,[1]; [3],11.5 ± 6.6
same,area under OmniLog respiration curve,[1]; [4],64.6 ± 81
same,DuctApe activity index,[2]; [3],0 (inactive)
same,DuctApe activity index,[2]; [4],1 (inactive)
CSCC[C@H](N)C(=O)O [L-Methionine],area under OmniLog respiration curve,[1]; [3],33.3 ± 28
same,area under OmniLog respiration curve,[1]; [4],4200 ± 940
same,area under OmniLog respiration curve,[1]; [5],6300 ± 150
same,DuctApe activity index,[2]; [3],0 (inactive)
same,DuctApe activity index,[2]; [4],6 (active)
same,DuctApe activity index,[2]; [5],7 (active)
N[C@@H](Cc1ccccc1)C(=O)O [L-Phenylalanine],area under OmniLog respiration curve,[1]; [3],8.61 ± 5.9
same,area under OmniLog respiration curve,[1]; [4],4290 ± 1100
same,DuctApe activity index,[2]; [3],0 (inactive)
same,DuctApe activity index,[2]; [4],6 (active)
N[C@H](CO)C(=O)O [D-Serine],area under OmniLog respiration curve,[1]; [3],9490 ± 1100
same,area under OmniLog respiration curve,[1]; [4],7130 ± 1200
same,DuctApe activity index,[2]; [3],8.67 (active)
same,DuctApe activity index,[2]; [4],7.67 (active)
N[C@H](CC(=O)O)C(=O)O [D-Aspartic acid],area under OmniLog respiration curve,[1]; [3],48 ± 53
same,area under OmniLog respiration curve,[1]; [4],4.72
same,DuctApe activity index,[2]; [3],0.667 (inactive)
same,DuctApe activity index,[2]; [4],0 (inactive)
N[C@@H](CCO)C(=O)O [L-Homoserine],area under OmniLog respiration curve,[1]; [3],4.72
same,area under OmniLog respiration curve,[1]; [4],546 ± 600
same,DuctApe activity index,[2]; [3],0 (inactive)
same,DuctApe activity index,[2]; [4],1.33 (inactive)
NC(=O)C[C@H](N)C(=O)O [L-Asparagine],area under OmniLog respiration curve,[1]; [3],8660 ± 760
same,area under OmniLog respiration curve,[1]; [4],8770 ± 1400
same,DuctApe activity index,[2]; [3],8.67 (active)
same,DuctApe activity index,[2]; [4],8.67 (active)
O=c1[nH]cnc2c1ncn2[C@@H]1O[C@H](CO)[C@@H](O)[C@H]1O [Inosine],area under OmniLog respiration curve,[1]; [6],9540 ± 290
same,area under OmniLog respiration curve,[1]; [4],24.8 ± 35
same,DuctApe activity index,[2]; [6],9 (active)
same,DuctApe activity index,[2]; [4],0 (inactive)
NCCCCN [Putrescine],area under OmniLog respiration curve,"[1]; nutrient role: C-Source, amine",13.7 ± 8.1
same,area under OmniLog respiration curve,[1]; [4],31.6 ± 46
same,DuctApe activity index,"[2]; nutrient role: C-Source, amine",0 (inactive)
same,DuctApe activity index,[2]; [4],0 (inactive)
CC(=O)N[C@@H]1[C@@H](O)[C@H](O)[C@@H](CO)O[C@@H]1O [N-Acetyl-D-Glucosamine],area under OmniLog respiration curve,[1]; [6],7820 ± 520
same,area under OmniLog respiration curve,[1]; [4],1070 ± 1100
same,DuctApe activity index,[2]; [6],8 (active)
same,DuctApe activity index,[2]; [4],2.33 (inactive)
NCC(=O)O [Glycine],area under OmniLog respiration curve,[1]; [3],4.72
same,area under OmniLog respiration curve,[1]; [4],4420 ± 1100
same,DuctApe activity index,[2]; [3],0 (inactive)
same,DuctApe activity index,[2]; [4],6 (active)
N[C@@H](CC(=O)O)C(=O)O [L-Aspartic acid],area under OmniLog respiration curve,[1]; [3],8900 ± 710
same,area under OmniLog respiration curve,[1]; [4],8720 ± 1400
same,DuctApe activity index,[2]; [3],8.67 (active)
same,DuctApe activity index,[2]; [4],8.33 (active)
O=P(O)(O)O[C@H]1O[C@H](CO)[C@@H](O)[C@H](O)[C@H]1O [D-Glucose-1-Phosphate],area under OmniLog respiration curve,[1]; [6],8850 ± 750
same,area under OmniLog respiration curve,[1]; [7],8060 ± 560
same,DuctApe activity index,[2]; [6],8.67 (active)
same,DuctApe activity index,[2]; [7],8.33 (active)
CC(=O)N[C@@H]1C(O)O[C@H](CO)[C@@H](O)[C@@H]1O (stereo partly drawn) [N-Acetyl-D-Mannosamine],area under OmniLog respiration curve,[1]; [6],7300 ± 450
same,area under OmniLog respiration curve,[1]; [4],1040 ± 740
same,DuctApe activity index,[2]; [6],7.67 (active)
same,DuctApe activity index,[2]; [4],2.33 (inactive)
O=C(O)[C@@H]1CCCN1 [L-Proline],area under OmniLog respiration curve,[1]; [3],8520 ± 530
same,area under OmniLog respiration curve,[1]; [4],4840 ± 1100
same,DuctApe activity index,[2]; [3],8.67 (active)
same,DuctApe activity index,[2]; [4],6 (active)
CC(N)=O [Acetamide],area under OmniLog respiration curve,"[1]; nutrient role: C-Source, amide",9.31 ± 7.2
same,area under OmniLog respiration curve,[1]; [4],26.4 ± 38
same,DuctApe activity index,"[2]; nutrient role: C-Source, amide",0 (inactive)
same,DuctApe activity index,[2]; [4],0 (inactive)
N[C@@H](CCC(=O)O)C(=O)O [L-Glutamic acid],area under OmniLog respiration curve,[1]; [3],7390 ± 830
same,area under OmniLog respiration curve,[1]; [4],7860 ± 1300
same,DuctApe activity index,[2]; [3],7.67 (active)
same,DuctApe activity index,[2]; [4],8 (active)
C[C@H](N)C(=O)NCC(=O)O,area under OmniLog respiration curve,[1]; [3],7280 ± 620
same,area under OmniLog respiration curve,[1]; [4],8020 ± 1200
same,DuctApe activity index,[2]; [3],7.67 (active)
same,DuctApe activity index,[2]; [4],8 (active)
NCCC[C@H](N)C(=O)O [L-Ornithine],area under OmniLog respiration curve,[1]; [3],34.5 ± 27
same,area under OmniLog respiration curve,[1]; [4],2670 ± 1300
same,DuctApe activity index,[2]; [3],0 (inactive)
same,DuctApe activity index,[2]; [4],4 (active)
NCCCC[C@H](N)C(=O)O [L-Lysine],area under OmniLog respiration curve,[1]; [3],10.5 ± 10
same,area under OmniLog respiration curve,[1]; [4],301 ± 240
same,DuctApe activity index,[2]; [3],0 (inactive)
same,DuctApe activity index,[2]; [4],1 (inactive)
O=c1ccn([C@@H]2O[C@H](CO)[C@@H](O)[C@H]2O)c(=O)[nH]1 [Uridine],area under OmniLog respiration curve,[1]; [6],9200 ± 570
same,area under OmniLog respiration curve,[1]; [4],8.86 ± 7.2
same,DuctApe activity index,[2]; [6],8.67 (active)
same,DuctApe activity index,[2]; [4],0 (inactive)
CC(=O)N[C@H]1C(O)O[C@H](CO)[C@H](O)[C@@H]1O (stereo partly drawn) [N-Acetyl-D-Galactosamine],area under OmniLog respiration curve,[1]; [6],8120 ± 580
same,area under OmniLog respiration curve,[1]; [4],992 ± 1000
same,DuctApe activity index,[2]; [6],8 (active)
same,DuctApe activity index,[2]; [4],2.33 (inactive)
N=C(N)NCCC[C@H](N)C(=O)O [L-Arginine],area under OmniLog respiration curve,[1]; [3],4.72
same,area under OmniLog respiration curve,[1]; [4],7500 ± 1400
same,DuctApe activity index,[2]; [3],0 (inactive)
same,DuctApe activity index,[2]; [4],8 (active)
NC(=O)[C@H]1O[C@@H](O)[C@H](O)[C@@H](O)[C@@H]1O [Glucuronamide],area under OmniLog respiration curve,"[1]; nutrient role: C-Source, amide",33.5 ± 50
same,area under OmniLog respiration curve,[1]; [4],2520 ± 1200
same,DuctApe activity index,"[2]; nutrient role: C-Source, amide",0.333 (inactive)
same,DuctApe activity index,[2]; [4],4.33 (active)
O=P(O)(O)OC[C@H](O)CO (racemic) [DL-a-Glycerol Phosphate],area under OmniLog respiration curve,[1]; [6],7910 ± 780
same,area under OmniLog respiration curve,[1]; [7],9010 ± 860
same,DuctApe activity index,[2]; [6],7.67 (active)
same,DuctApe activity index,[2]; [7],8.67 (active)
CC(=O)N[C@@H](CCC(=O)O)C(=O)O [N-Acetyl-L-Glutamic acid],area under OmniLog respiration curve,[1]; [3],4.72
same,area under OmniLog respiration curve,[1]; [4],4.72
same,DuctApe activity index,[2]; [3],0 (inactive)
same,DuctApe activity index,[2]; [4],0 (inactive)
NCC(=O)N[C@@H](CCC(=O)O)C(=O)O,area under OmniLog respiration curve,[1]; [3],7660 ± 620
same,area under OmniLog respiration curve,[1]; [4],7640 ± 1700
same,DuctApe activity index,[2]; [3],7.67 (active)
same,DuctApe activity index,[2]; [4],8 (active)
N[C@@H](Cc1c[nH]cn1)C(=O)O [L-Histidine],area under OmniLog respiration curve,[1]; [3],4.72
same,area under OmniLog respiration curve,[1]; [4],4.72
same,DuctApe activity index,[2]; [3],0 (inactive)
same,DuctApe activity index,[2]; [4],0 (inactive)

# Reference: the supplement of paper PMC9801561
